In PubChem BioAssay AID1159580 (chemical genetic matrix, 2015):
Hit rate of the full screen: of about 5,500 compounds, about 2,000 (36%) were called active. Roughly 18% stayed inconclusive and do not appear here. Cut-off read from the data, not from the text of the source: active = normalized growth mostly below about 0.91 (no sharp cut-off); inconclusive = no clear call, values can overlap the other calls; inactive = mostly above about 0.92. This is one part of the list.

Assay: chemical genetic growth profiling, strain panel (AID 1159580);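 note: tested at 20 µM; growth read once vehicle control cultures reached saturation at 30 °C; 1 = growth at the plate median or of vehicle wells; lower values mean less growth of the strain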
Details: growth OD
[1] = S. cerevisiae deletion strains, locus YAL013W, strain DEP1, active compounds read low
[2] = S. cerevisiae deletion strains, locus YBR229C, strain ROT2, active compounds read low
[3] = S. cerevisiae deletion strains, locus YDL101C, strain DUN1, active compounds read low
[4] = S. cerevisiae deletion strains, locus YDR150W, strain NUM1, active compounds read low
[5] = S. cerevisiae deletion strains, locus YEL061C, strain CIN8, active compounds read low
[6] = S. cerevisiae deletion strains, locus YGR078C, strain PAC10, active compounds read low
[7] = S. cerevisiae deletion strains, locus YHR030C, strain SLT2, active compounds read low
[8] = S. cerevisiae deletion strains, locus YHR087W, strain rtc3, active compounds read low
[9] = S. cerevisiae deletion strains, locus YJL187C, strain SWE1, active compounds read low
[10] = S. cerevisiae deletion strains, locus YJR043C, strain POL32, active compounds read low
[11] = S. cerevisiae deletion strains, locus YJR075W, strain HOC1, active compounds read low
[12] = S. cerevisiae deletion strains, locus YKL190W, strain CNB1, active compounds read low
[13] = S. cerevisiae deletion strains, locus YLR039C, strain RIC1, active compounds read low
[14] = S. cerevisiae deletion strains, locus YLR058C, strain SHM2 (second series), active compounds read low
[15] = S. cerevisiae deletion strains, locus YLR085C, strain ARP6, active compounds read low
[16] = S. cerevisiae deletion strains, locus YLR262C, strain YPT6, active compounds read low
[17] = S. cerevisiae deletion strains, locus YML094W, strain GIM5, active compounds read low
[18] = S. cerevisiae deletion strains, locus YMR219W, strain ESC1, active compounds read low
[19] = S. cerevisiae deletion strains, locus YMR263W, strain SAP30, active compounds read low
[20] = S. cerevisiae deletion strains, locus YNL153C, strain GIM3, active compounds read low
[21] = S. cerevisiae deletion strains, locus YNL298W, strain CLA4 (second series), active compounds read low
[22] = S. cerevisiae deletion strains, locus YNL322C, strain KRE1, active compounds read low
[23] = S. cerevisiae deletion strains, locus YNR030W, strain Alg12, active compounds read low
[24] = S. cerevisiae deletion strains, locus YPL055C, strain LGE1, active compounds read low
[25] = S. cerevisiae deletion strains, locus YPL241C, strain CIN2, active compounds read low
[26] = S. cerevisiae deletion strains, locus YPR135W, strain CTF4, active compounds read low

Measured: normalized growth

Cc1ccc(C)n1-c1ccc(C(=O)NNC(=O)c2ccc3nccnc3c2)cc1
inactive: [1] 0.989 | [2] 1 | S. cerevisiae deletion strains, locus YCL061C, strain MRC1, active compounds read low 1.06 | [3] 0.989 | [4] 1.04 | [5] 1.01 | [6] 1.01 | [7] 1.14 | [8] 0.986 | [9] 0.979 | [10] 1.02 | [11] 1.06 | [12] 0.991 | [13] 1.01 | [14] 0.999 | [15] 0.921 | [16] 1.11 | [17] 0.98 | [18] 0.989 | [19] 0.986 | S. cerevisiae deletion strains, locus YNL128W, strain TEP1, active compounds read low 0.991 | [20] 1.02 | [21] 0.992 | [22] 0.999 | [23] 1 | [24] 0.995 | [25] 0.976 | [26] 1.13 | S. cerevisiae strains, strain wild type, active compounds read low 0.993

Cc1cc(C(=O)NNS(=O)(=O)c2ccc(F)c(Cl)c2)nn1-c1c(Cl)cc(Cl)cc1Cl
inactive: S. cerevisiae deletion strains, locus YAR019C, strain CDC15, active compounds read low 0.978 | S. cerevisiae deletion strains, locus YBL105C, strain PKC1, active compounds read low 0.979 | S. cerevisiae deletion strains, locus YBR135W, strain CKS1, active compounds read low 0.985 | S. cerevisiae deletion strains, locus YBR136W, strain MEC1, active compounds read low 0.987 | S. cerevisiae deletion strains, locus YBR160W, strain CDC28, active compounds read low 0.98 | S. cerevisiae deletion strains, locus YDL017W, strain CDC7, active compounds read low 0.985 | S. cerevisiae deletion strains, locus YDL028C, strain MPS1, active compounds read low 0.985 | [3] 0.975 | S. cerevisiae deletion strains, locus YDL108W, strain KIN28, active compounds read low 0.99 | S. cerevisiae deletion strains, locus YDL132W, strain cdc53, active compounds read low 0.974 | S. cerevisiae deletion strains, locus YDL214C, strain PRR2, active compounds read low 1.04 | S. cerevisiae deletion strains, locus YDR052C, strain DBF4, active compounds read low 0.987 | S. cerevisiae deletion strains, locus YDR054C, strain cdc34, active compounds read low 0.983 | S. cerevisiae deletion strains, locus YDR226W, strain ADK1, active compounds read low 0.98 | S. cerevisiae deletion strains, locus YDR477W, strain SNF1, active compounds read low 1.03 | S. cerevisiae deletion strains, locus YER123W, strain YCK3, active compounds read low 1.04 | S. cerevisiae deletion strains, locus YER133W, strain GLC7, active compounds read low 1.04 | S. cerevisiae deletion strains, locus YFL009W, strain cdc4, active compounds read low 0.982 | S. cerevisiae deletion strains, locus YFL029C, strain CAK1, active compounds read low 0.988 | S. cerevisiae deletion strains, locus YFR003C, strain YPI1, active compounds read low 0.981 | S. cerevisiae deletion strains, locus YFR019W, strain FAB1, active compounds read low 1.02 | S. cerevisiae deletion strains, locus YFR028C, strain CDC14, active compounds read low 0.979 | S. cerevisiae deletion strains, locus YGR040W, strain KSS1, active compounds read low 1.03 | S. cerevisiae deletion strains, locus YGR052W, strain FMP48, active compounds read low 1.1 | S. cerevisiae deletion strains, locus YGR092W, strain DBF2, active compounds read low 1.02 | [7] 1.09 | S. cerevisiae deletion strains, locus YHR079C, strain IRE1, active compounds read low 1.05 | S. cerevisiae deletion strains, locus YHR082C, strain KSP1, active compounds read low 1.11 | S. cerevisiae deletion strains, locus YHR205W, strain SCH9, active compounds read low 1.04 | S. cerevisiae deletion strains, locus YIL147C, strain SLN1, active compounds read low 0.99 | S. cerevisiae deletion strains, locus YJL095W, strain BCK1, active compounds read low 1.07 | S. cerevisiae deletion strains, locus YJL128C, strain PBS2, active compounds read low 0.905 | S. cerevisiae deletion strains, locus YJL157C, strain FAR1, active compounds read low 1.03 | S. cerevisiae deletion strains, locus YJR016C, strain ILV3, active compounds read low 0.982 | S. cerevisiae deletion strains, locus YJR066W, strain TOR1 (second series), active compounds read low 1.05 | S. cerevisiae deletion strains, locus YJR066W, strain TOR1, active compounds read low 1.02 | S. cerevisiae deletion strains, locus YKL048C, strain ELM1, active compounds read low 1.01 | S. cerevisiae deletion strains, locus YKL067W, strain YNK1, active compounds read low 1.03 | S. cerevisiae deletion strains, locus YKL101W, strain HSL1, active compounds read low 1.02 | S. cerevisiae deletion strains, locus YKL193C, strain SDS22, active compounds read low 0.996 | S. cerevisiae deletion strains, locus YKL203C, strain TOR2, active compounds read low 1.13 | S. cerevisiae deletion strains, locus YLR113W, strain HOG1, active compounds read low 1.06 | S. cerevisiae deletion strains, locus YLR133W, strain CKI1, active compounds read low 1.02 | S. cerevisiae deletion strains, locus YLR403W, strain SFP1, active compounds read low 1.06 | S. cerevisiae deletion strains, locus YML070W, strain DAK1, active compounds read low 1.03 | S. cerevisiae deletion strains, locus YMR001C, strain CDC5, active compounds read low 0.993 | S. cerevisiae deletion strains, locus YMR205C, strain PFK2 (second series), active compounds read low 1.03 | S. cerevisiae deletion strains, locus YMR277W, strain FCP1, active compounds read low 0.978 | S. cerevisiae deletion strains, locus YNL006W, strain LST8, active compounds read low 0.994 | S. cerevisiae deletion strains, locus YNL020C, strain ARK1, active compounds read low 1.03 | S. cerevisiae deletion strains, locus YNL161W, strain CBK1, active compounds read low 0.988 | S. cerevisiae deletion strains, locus YNL183C, strain NPR1, active compounds read low 1.13 | S. cerevisiae deletion strains, locus YNL207W, strain RIO2, active compounds read low 0.986 | S. cerevisiae deletion strains, locus YNL222W, strain SSU72, active compounds read low 0.99 | S. cerevisiae deletion strains, locus YNL307C, strain MCK1 (second series), active compounds read low 1.04 | S. cerevisiae deletion strains, locus YOL078W, strain AVO1, active compounds read low 0.99 | S. cerevisiae deletion strains, locus YOL136C, strain PFK27, active compounds read low 1.04 | S. cerevisiae deletion strains, locus YOR061W, strain CKA2, active compounds read low 1.03 | S. cerevisiae deletion strains, locus YOR119C, strain RIO1, active compounds read low 1.08 | S. cerevisiae deletion strains, locus YOR231W, strain MKK1, active compounds read low 1.03 | S. cerevisiae deletion strains, locus YOR329C, strain SCD5, active compounds read low 0.985 | S. cerevisiae deletion strains, locus YPL031C, strain PHO85, active compounds read low 1.04 | S. cerevisiae deletion strains, locus YPL153C, strain RAD53, active compounds read low 1.03 | S. cerevisiae deletion strains, locus YPL204W, strain HRR25, active compounds read low 1.04 | S. cerevisiae deletion strains, locus YPL209C, strain IPL1, active compounds read low 0.987 | S. cerevisiae deletion strains, locus YPL256C, strain CLN2, active compounds read low 1.02 | S. cerevisiae deletion strains, locus YPR025C, strain CCL1, active compounds read low 0.981 | S. cerevisiae deletion strains, locus YPR106W, strain ISR1, active compounds read low 0.98 | S. cerevisiae deletion strains, locus YPR111W, strain DBF20, active compounds read low 0.964 | S. cerevisiae deletion strains, strain NNK1, active compounds read low 0.986 | S. cerevisiae deletion strains, strain TSCII, active compounds read low 0.995

Cc1ccc(C)n1-c1ccc(C(=O)NNS(=O)(=O)c2ccc(Cl)cc2)cc1
active: [25] 1.14 [resistant]
inactive: [1] 1.01 | [2] 1.01 | [3] 1.04 | [4] 0.991 | [5] 1.01 | [6] 1.01 | [7] 0.955 | [8] 1.01 | [9] 1.02 | [10] 0.999 | [11] 0.995 | [12] 0.978 | [13] 0.985 | [14] 1 | [15] 0.962 | [16] 0.98 | [17] 1.1 | [18] 1 | [19] 1 | S. cerevisiae deletion strains, locus YMR307W, strain GAS1, active compounds read low 0.979 | [20] 1.01 | [21] 0.945 | [22] 1 | [23] 0.993 | S. cerevisiae deletion strains, locus YOL006C, strain TOP1, active compounds read low 1.03 | [24] 1.01 | [26] 0.946
